D1 potentiator: Potentiators of Human D1 Dopamine Receptor: qHTS; 0.036% of 360,000 active; D(1A) dopamine receptor (Homo sapiens), P21728; AID 504651, 2011; potentiation, % at 10 µM; HEK293 TREx D1 cells, calcium flux, dopamine EC20 potentiation; in the data active = potentiation above about 30%; also: 0% is about no effect
Target sequence (P21728 whole entry, looked up): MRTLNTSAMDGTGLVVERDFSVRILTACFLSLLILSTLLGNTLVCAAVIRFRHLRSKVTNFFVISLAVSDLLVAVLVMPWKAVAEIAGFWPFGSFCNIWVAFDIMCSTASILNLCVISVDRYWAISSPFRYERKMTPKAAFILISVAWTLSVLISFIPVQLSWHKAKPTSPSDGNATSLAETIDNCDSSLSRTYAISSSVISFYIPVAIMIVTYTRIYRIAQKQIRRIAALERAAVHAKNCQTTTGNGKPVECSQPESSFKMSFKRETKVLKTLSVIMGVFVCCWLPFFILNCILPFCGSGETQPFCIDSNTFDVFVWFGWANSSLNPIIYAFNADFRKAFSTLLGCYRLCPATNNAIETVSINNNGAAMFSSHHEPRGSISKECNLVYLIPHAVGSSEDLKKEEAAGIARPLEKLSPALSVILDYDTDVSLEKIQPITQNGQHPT
D1 agonist: Allosteric Agonists of the Human D1 Dopamine Receptor: qHTS | D(1A) dopamine receptor (Homo sapiens), P21728 | HEK293 T-REx D1 cells, calcium flux, agonist mode | activation, % at 2 µM | 1% of 360,000 active; also: 0% is about no effect
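Inducible HEK293 T-REx D1 cells, force-coupled to calcium signalling, were plated at 4000 cells/well with tetracycline and held overnight at 30 C. After no-wash calcium dye loading, compound-evoked calcium rise over 180 s flagged agonists.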
TRHR ag: qHTS for Small Molecule Agonists and Allosteric Enhancers of Human TRH Receptor: Primary Screen for Agonists. Thyrotropin-releasing hormone receptor (Homo sapiens), P34981. TRHR cells, calcium flux fluo-8, FDSS agonist mode. activation, % at 2 µM. 0.18% of 360,000 active. AID 493084, 2011; also: 0% is about no effect
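TRHR-expressing cells loaded with fluo-8 calcium dye; 23 nL library compound pin-transferred, kinetic FDSS fluorescence (Ex 480/Em 530) recorded about 180 s for agonist-induced calcium release, before a 10 nM TRH EC20 addition for potentiator mode.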
D1 antag: Antagonist of Human D 1 Dopamine Receptor: qHTS; HEK293 TREx D1 cells, calcium flux, dopamine EC80; stronger effect = lower value; activity change, negative = inhibition, % at 10 µM; 3.2% of 360,000 active; AID 504652, 2011; in the data active = activity change below about -30%; also: % is scaled to controls: 0 for no effect and ±100 for the full control effect
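Tetracycline-induced HEK293 Trex D1 cells, force-coupled to calcium, dye-loaded; compounds added and read 180 s, then EC80 dopamine added and calcium flux tracked kinetically another 180 s.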
TRHR PAM: qHTS for Small Molecule Agonists and Allosteric Enhancers of Human TRH Receptor: Primary Screen for Enhancers | AID 493056, 2011 | enhancement, % at 2 µM | TRHR cells, fluo-8 calcium fluorescence, EC20 TRH enhancement | 0.66% of 360,000 active; in the data active = enhancement above about 30%; also: 0% is about no effect
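TRHR-expressing cells loaded with fluo-8 calcium dye were read kinetically (ex 480/em 530) during compound addition, then stimulated with an EC20 of TRH (10 nM final). Enhancement of the Gq-mediated intracellular calcium response was scored.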
The depositor's hits bear a star; nt = not tested or not shown. Sampled rows, rich in hits. Any-hit rate of the full collection: about 4.7%. Rule as the data show it, unless noted: active = activation above about 30%; inactive = the rest.

SMILES	D1 potentiator	D1 agonist	TRHR ag	D1 antag	TRHR PAM
Cc1cc(C)cc(NC(=S)NC2CC3CCCC(C2)N3CC(C)C)c1 (centres undefined)	-4	6	0	5	-2
CC1C(=O)N2CCCc3cc(NC(=O)C(=O)NCCc4ccccc4)cc1c32 (centres undefined)	-16	3	0	-35*	0
Cn1c(=O)c(C(=O)COc2ccc(C#N)cc2)c(N)n(Cc2ccccc2)c1=O	0	59*	10	-18	1
CCCSc1nnc2c(n1)OC(c1cccs1)Nc1ccc(Br)cc1-2 (centres undefined)	6	-2	-1	-1	-6
COc1ccc(NC(=O)CSc2nc(-c3ccco3)cc(C(F)(F)F)n2)cc1OC	-2	12	-1	-30*	-3
CC1(C)CC(=O)C2=C(C1)NC(=O)CC2c1cc(F)ccc1F (centres undefined)	-10	2	0	-12	1
CCN(CC)S(=O)(=O)c1ccc(Cl)c(NC(=S)NC(=O)C2CCCC2)c1	nt	32*	1	-17	-6
COc1ccc(CCNC(=O)Cn2c(-c3ccc(F)cc3)cc(C(C)=O)c2C)cc1OC	-6	0	0	13	15
COc1cccc(-c2nc(CS(=O)(=O)CC(=O)Nc3ccccc3Cl)c(C)o2)c1	4	4	0	8	-6
Cc1ccc(NC(=O)NCc2cccnc2)cc1C	2	1	0	1	10
Cc1cccc(NS(=O)(=O)c2ccc3c(c2)CCN3C(=O)C2CCC2)c1	0	9	-1	-25	-2
CCc1cccc(C)c1NC(=O)CCS(=O)(=O)c1ccc2c(c1)oc(=O)n2C	-4	0	0	3	8
Cc1ccc(C2C=C(c3ccccc3)Nc3nc(NS(=O)(=O)c4ccccc4)nn32)cc1 (centres undefined)	-3	31*	13	10	9
COC(=O)c1ccccc1N1C(=O)[C@@H]2C(c3ccc(Br)cc3)=NO[C@@H]2C1=O	-3	8	1	-48*	14
CC(C(=O)Nc1ccc2c(c1)OCO2)c1ccc([N+](=O)[O-])cc1 (centres undefined)	-2	112*	-2	5	11
COc1ccc(C2C(C#N)=C(N)Oc3cc(C)n(Cc4ccncc4)c(=O)c32)cc1 (centres undefined)	-2	0	0	-35*	5
CCOc1ccc(NC(=O)CN(C)C(=O)c2ccc(OCC3CCCO3)cc2)cc1OCC (centres undefined)	-10	1	0	-42*	0
CCOC(=O)c1ccc(NC(=O)C(C)NS(=O)(=O)c2ccc(OC)cc2)cc1 (centres undefined)	0	8	-1	-3	7
Cc1noc(C)c1CSCC(=O)Nc1nc(-c2ccc(F)c(F)c2)cs1	-11	16	0	-43*	-9
CCCn1c(N)c(N2CCCCC2)c(=O)n(CC(=O)Nc2ccc(OC(F)(F)F)cc2)c1=O	4	0	0	-30*	13
Cc1ccc(S(=O)(=O)N(C)C)cc1NC(=O)Nc1ccccc1F	-11	5	-1	-43*	1
COc1ccc(-c2nc3c(C#N)c[nH]n3c2NC2CCCC2)c(OC)c1	0	1	-1	4	0
Cc1nn(C)c(C)c1/C=N/NC(=O)C(C)(C)Oc1ccc(Cl)cc1	3	0	0	-38*	1
CCC(C)NS(=O)(=O)c1ccc(OCC(=O)Nc2ccc3c(c2)OCCO3)cc1 (centres undefined)	-6	6	-1	-43*	-4
O=C1c2ccccc2-c2onc3ccc(NCc4ccco4)c1c23	-8	122*	63*	-2	7
SMILES	D1 potentiator	D1 agonist	TRHR ag	D1 antag	TRHR PAM
Cc1ccc(S(=O)(=O)Nc2cnc3ccccc3c2)cc1	3	9	1	-3	7
Cc1ccc(NCc2nnc(SCC(=O)N(Cc3ccccc3)C(C)(C)C)o2)c(C)c1	-3	1	0	-45*	-3
O=C(CNC(=O)c1ccccc1)NCCc1ccc(O)c(O)c1	-5	4	0	-39*	-2
O=C(CSc1nc2ccccc2c(=O)n1-c1ccc(F)cc1)Nc1ccc(Cl)c(S(=O)(=O)N2CCOCC2)c1	-4	6	2	-52*	3
CCOc1cc(C)c(C(C)C)cc1S(=O)(=O)n1cnc(C)c1	-14	3	0	-31*	8
CCc1ccc(NC(=S)NC2CC3CCC(C2)N3Cc2ccco2)cc1 (centres undefined)	-3	20	0	-77*	2
CCc1ccc(C(=O)c2cn(Cc3ccc(F)cc3)c3cc(OC)c(OC)cc3c2=O)cc1	0	0	0	12	8
Cc1cc(C)cc(NC(=O)C(=O)NCC(c2ccc3c(c2)OCO3)N2CCOCC2)c1 (centres undefined)	-3	2	0	1	-2
c1ccc(-n2c(SCC3CCCCO3)nnc2-c2cccs2)cc1 (centres undefined)	0	2	-1	-32*	-2
Cc1cccc(NC(=O)/C(C#N)=C/c2ccco2)c1	-2	-1	-1	-25	6
CCOc1ccc(NC(=O)CN2C(=O)C(c3ccc(Cl)cc3)=NC2(C)C)cc1	-1	5	0	-9	5
CSC1=NSC2=NC(=O)/C(=C\c3cccs3)C(=N)N12	-22	5	1	-3	-4
CCOc1ccc(OCC(=O)NCCS(=O)(=O)N2CCN(c3cccc(Cl)c3)CC2)cc1	-5	6	0	3	-1
Cc1ccc(/C=C2\Oc3c(ccc(O)c3CN3CCN(CCO)CC3)C2=O)cc1	0	32*	22	-11	-2
CCCC(=O)NC(c1ccc(OC)cc1)c1c(O)ccc2ccccc12 (centres undefined)	-4	3	0	5	4
COc1ccc(/C=C/C(=O)C2CC2)cc1Cn1nc(C)c([N+](=O)[O-])c1C	1	1	-1	-3	38*
Cc1ccc(C)c(N2CCN(S(=O)(=O)c3cc4c(cc3C)NC(=O)CO4)CC2)c1	-12	7	0	-1	2
CC1CCN(CCOc2ccccc2-c2ccccc2)CC1	-6	2	0	-18	10
COc1cccc(/C=C2\SC(=S)N(CCCC(=O)N(CCO)c3ccccc3)C2=O)c1	-2	11	1	12	0
O=C(CNC(=O)C1CCCCC1)OC(C(=O)Nc1cc(C(F)(F)F)ccc1Cl)c1ccccc1 (centres undefined)	9	2	-2	21	-1
